For test [1], the system named is Plasmodium falciparum Sir2 (PF13_0152, Sir2A). Put plainly: pfSir2 binders on small-molecule microarrays, primary screen, biochemical, small-molecule microarray, 635 nm fluorescence (AID 1098).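 Note: score merges spot fluorescence intensity with its signal-to-noise ratio.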 Conditions: small-molecule microarray binding, fluorescence 635 nm; higher = more signal.
Test [2] is described as follows: small-molecule microarray binders of probe aDKK1, primary screen, biochemical, biotinylated probe, 635/667 nm fluorescence (AID 1099).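 Note: score merges 667nm spot fluorescence with signal to noise across triplicate slides; reference of the scale not given here.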 To be noted: higher = more signal.
Test [3] is described as follows: small-molecule microarray binders of probe aCHRDL2, primary screen, biochemical, biotinylated probe, 635/667 nm fluorescence (AID 1100). To be noted: higher = more signal.
Test [4] can be described thus: splicing luciferase reporter signal modulators, primary screen, spliceosome inhibition project, cell-based, HEK293, splice +/- reporter (AID 1101).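 Note: HEK293 cells carrying a splicing-competent luciferase reporter gene; test concentration not given here.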 Conditions: luminescence, 24 h, higher = more signal, called active from +8 up or from −8 down. In general terms: Reporter assays use an easily measured gene product as a stand-in for the process of interest.
Test [5] addresses Fibroblast growth factor 10 (Homo sapiens) (UniProt O15520). Put plainly: FGF10 binders on small-molecule microarrays, primary screen, biochemical, small-molecule microarray, 635 nm fluorescence (AID 1102). To be noted: FGF10 binding, fluorescence 635 nm, higher = more signal.
In test [6] the test system is glycogen synthase kinase-3 (GSK3A per assay name; protocol says GSK3B). Nature of the test: GSK3 binders on small-molecule microarrays, primary screen, biochemical, small-molecule microarray, 635 nm fluorescence, GSK3A (AID 1103). Note: the record names both GSK3A and GSK3B. To be noted: small-molecule microarray binding, fluorescence 635 nm; higher = more signal.
In test [7] the target is Epidermal growth factor receptor (Homo sapiens) (UniProt P00533). Nature of the test: EGFR binders on small-molecule microarrays, primary screen, biochemical, small-molecule microarray, 635 nm fluorescence (AID 1104).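 Note: score merges 667 nm emission intensity with spot signal to noise over triplicate slides.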 To be noted: EGFR binding, higher = more signal.
Sequence of Epidermal growth factor receptor (Homo sapiens) (P00533 whole entry, looked up): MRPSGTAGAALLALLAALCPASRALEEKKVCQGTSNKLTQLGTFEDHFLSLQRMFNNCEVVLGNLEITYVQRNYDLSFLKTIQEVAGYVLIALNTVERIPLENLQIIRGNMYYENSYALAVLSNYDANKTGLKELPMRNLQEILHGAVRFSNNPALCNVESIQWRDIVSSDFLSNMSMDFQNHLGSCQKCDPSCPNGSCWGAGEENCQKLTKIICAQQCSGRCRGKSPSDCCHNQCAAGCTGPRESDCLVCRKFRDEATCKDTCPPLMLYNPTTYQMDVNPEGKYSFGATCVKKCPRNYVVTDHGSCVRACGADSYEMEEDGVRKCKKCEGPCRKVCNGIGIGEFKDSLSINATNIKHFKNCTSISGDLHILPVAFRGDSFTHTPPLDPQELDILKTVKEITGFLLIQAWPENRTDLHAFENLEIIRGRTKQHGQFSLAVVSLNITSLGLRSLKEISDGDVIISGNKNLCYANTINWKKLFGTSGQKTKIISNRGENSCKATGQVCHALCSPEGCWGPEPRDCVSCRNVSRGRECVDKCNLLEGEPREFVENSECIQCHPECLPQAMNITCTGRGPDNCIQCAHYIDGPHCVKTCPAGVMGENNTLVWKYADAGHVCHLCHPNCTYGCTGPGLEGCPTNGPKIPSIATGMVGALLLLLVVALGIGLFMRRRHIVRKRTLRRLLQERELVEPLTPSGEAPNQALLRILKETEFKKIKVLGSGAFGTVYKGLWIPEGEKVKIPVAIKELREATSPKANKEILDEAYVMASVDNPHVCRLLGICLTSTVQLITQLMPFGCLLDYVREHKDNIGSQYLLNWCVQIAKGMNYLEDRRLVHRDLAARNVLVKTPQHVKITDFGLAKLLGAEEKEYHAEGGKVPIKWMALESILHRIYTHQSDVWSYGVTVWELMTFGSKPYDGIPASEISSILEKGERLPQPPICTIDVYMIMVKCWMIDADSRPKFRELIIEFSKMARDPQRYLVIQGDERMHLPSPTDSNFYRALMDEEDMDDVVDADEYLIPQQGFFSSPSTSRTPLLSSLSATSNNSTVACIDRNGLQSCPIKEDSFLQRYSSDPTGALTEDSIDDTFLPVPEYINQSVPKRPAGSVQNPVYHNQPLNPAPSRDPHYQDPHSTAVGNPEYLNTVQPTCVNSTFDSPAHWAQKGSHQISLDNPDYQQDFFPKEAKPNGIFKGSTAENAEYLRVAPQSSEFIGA
The target of test [8] is Follistatin-related protein 3 (Homo sapiens) (UniProt O95633). Nature of the test: FSTL3 binders on small-molecule microarrays, primary screen, biochemical, small-molecule microarray, 635 nm fluorescence (AID 1105).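 Note: score merges emission near 667 nm and signal to noise per printed spot across three slides.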 To be noted: FSTL3 binding, higher = more signal.
Sequence of Follistatin-related protein 3 (Homo sapiens) (O95633 whole entry, looked up): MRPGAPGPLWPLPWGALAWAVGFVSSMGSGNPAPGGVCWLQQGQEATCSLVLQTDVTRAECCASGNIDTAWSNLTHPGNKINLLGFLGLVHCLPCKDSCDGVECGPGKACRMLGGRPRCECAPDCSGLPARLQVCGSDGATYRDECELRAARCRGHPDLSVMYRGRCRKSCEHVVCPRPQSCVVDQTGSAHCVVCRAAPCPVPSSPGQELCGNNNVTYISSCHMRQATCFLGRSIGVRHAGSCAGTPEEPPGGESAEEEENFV
Test [9] addresses Dickkopf-related protein 1 (Homo sapiens) (UniProt O94907). Nature of the test: DKK1 binders on small-molecule microarrays, primary screen, biochemical, small-molecule microarray, 635 nm fluorescence scan (AID 1106).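 Note: score merges emission near 667 nm with signal to noise over three replicate slides.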 To be noted: DKK1 binding, higher = more signal.
Test [10] deals with Inhibin beta A chain (activin A). Put plainly: INHBA (activin A) binders on microarrays, primary screen, biochemical, small-molecule microarray, 635 nm fluorescence scan (AID 1107).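 Note: mouse activin A protein probed at 4.33 µg/mL on printed slides; score merges bound-protein fluorescence near 667 nm with spot signal-to-noise.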 To be noted: small-molecule microarray binding, higher = more signal.

Active and inactive are the calls of the source.

Sequence of Fibroblast growth factor 10 (Homo sapiens) (O15520 whole entry, looked up): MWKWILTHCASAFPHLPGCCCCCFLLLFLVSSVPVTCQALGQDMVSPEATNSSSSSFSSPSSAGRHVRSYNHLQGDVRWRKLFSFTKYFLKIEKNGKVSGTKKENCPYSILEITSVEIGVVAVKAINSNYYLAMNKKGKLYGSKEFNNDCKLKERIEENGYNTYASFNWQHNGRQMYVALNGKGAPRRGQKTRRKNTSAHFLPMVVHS
Sequence of Dickkopf-related protein 1 (Homo sapiens) (O94907 whole entry, looked up): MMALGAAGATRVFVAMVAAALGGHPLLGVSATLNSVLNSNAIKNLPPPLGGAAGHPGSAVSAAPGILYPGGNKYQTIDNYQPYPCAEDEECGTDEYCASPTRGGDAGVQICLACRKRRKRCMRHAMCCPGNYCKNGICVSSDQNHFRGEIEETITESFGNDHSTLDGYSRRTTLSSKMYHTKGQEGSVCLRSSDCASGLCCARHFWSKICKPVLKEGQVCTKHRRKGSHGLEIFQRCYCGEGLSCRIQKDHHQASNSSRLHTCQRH

`C=C(CCCC)/C(=C/C[C@H](OC(=O)c1ccncc1)c1ccccc1OCCO)c1cnc2ccccc2c1`: the composite z-score is 0.869 in [1]; -0.037 in test [2]; -0.286 in test [3]; 1.08 in [5]; 0.898 in test [6]; 0.591 in test [7]. Also, the results for the composite z-score in test [8], in [9] and in [10] were 1.49, 0.472 and 1.66, respectively. Moreover, the z-score in [4] is -0.292 (inactive).
For the molecule `C=CCC(OC(C)=O)[C@@H]1[C@@H](N(Cc2ccc(-c3ccccc3)cc2)C(=O)c2ccc(-c3ccccc3)cc2)c2cc(OCCCO)ccc2N1C(=O)Cc1ccc2ccccc2c1` (stereo not given in full), the composite z-score in [1] was -0.316; in [2], -0.108; in test [3], 0.336; in test [5], -0.133; in test [6], -0.0682; in test [7], 0.0825. The composite z-score is 0.394 in test [8], 0.0989 in [9] and 1.11 in test [10]. In addition, the z-score in test [4] is -0.412 (inactive).
For `C=C(COC)/C(=C/C[C@H](OC(C)=O)c1ccc(CO)o1)c1cc(C(=O)OC)ccc1OC`, the composite z-score in test [1] is 1.12; in test [2], 0.667; in test [3] it was -0.201; in [5], 0.483; in test [6], -0.0434; in [7], -0.173. For the same molecule, the composite z-score in test [8] is -0.0145; in [9], -0.164; in test [10] it was 1.32. The z-score in [4] is -0.0994 (inactive).
For the molecule `COC(=O)[C@@]1(Cc2ccc(F)cc2)[C@H]2c3cc(C(=O)N(C)C)n(Cc4cc(F)c(F)c(F)c4)c3C[C@H]2CN1C(=O)c1ccccc1`, the composite z-score in test [1] was 0.931; in test [2] it was 0.9; in [3], 1.19; in test [5] it was 1.16; in test [6], 0.744; in test [7] it was -0.024. Further, the values for the composite z-score in test [8], in test [9] and in test [10] were 1.08, -0.85 and 0.529, respectively. Moreover, the z-score in test [4] is -1.91 (inactive).
In the case of `C=CCNC(=O)[C@@H]1[C@H]2C(=O)O[C@H](c3ccccc3)[C@H](c3ccccc3)N2[C@H](c2ccc(O)cc2)[C@@]12C(=O)N(C(=O)OCCOC)c1ccc(C#CCNC(N)=O)cc12`, the composite z-score in [1] was determined as 0.88; in [2] it was 0.148; in test [3] it was 0.658; in test [5], 0.969; in test [6], 1.06; in test [7], 0.119. The composite z-score turned out to be 1.08 in test [8], 0.417 in test [9] and 1.02 in test [10]. Besides, in test [4], the z-score was -0.273 (inactive).
As to `C=CCC(OC(C)=O)[C@@H]1[C@@H](N(Cc2ccc(-c3ccccc3)cc2)C(=O)c2cccc3ccccc23)c2cc(OCCCO)ccc2N1C(=O)c1ccc(-c2ccccc2)cc1` (stereo not given in full), the composite z-score in test [1] was -0.333; in test [2], 0.4; in test [3] it was 0.672; in [5], 0.164; in test [6], 0.366; in test [7], -0.192. Also, the composite z-score in test [8] was 0.269; in test [9] it was -0.111; in test [10], 1.09. For the same molecule, the z-score in [4] was -1.05 (inactive).
With `O=C1C[C@@](C(=O)NCC(F)(F)F)(c2ccc([N+](=O)[O-])cc2)[C@@H](c2ccc(CO)cc2I)N1C1CCCCC1`, the composite z-score in test [1] amounted to 0.47; in test [2] it was 0.0918; in test [3] it was 0.574; in test [5], 1.09; in test [6] it was 1.18; in test [7], 0.515. For the same molecule, the results for the composite z-score in [8], in test [9] and in [10] were 0.995, 0.155 and 0.539, respectively. Also, in test [4], the z-score was 0.0169 (inactive).
Take `CN(C)CCCC[C@@H]1NC(=O)[C@H]2C[C@@H](C(=O)NCCCCCCN)[C@@H](c3ccc(O)cc3)N2C1=O`: the composite z-score is 0.436 in test [1]; 1.6 in test [2]; 1.07 in test [3]; 1.52 in test [5]; 1.29 in test [6]; 0.247 in [7]. Further, the composite z-score in test [8] was 1.41; in [9], 0.644; in test [10], 1.17. Moreover, in test [4], the z-score was -0.193 (inactive).
With `COc1cccc(-c2cccc(=O)o2)c1`, the composite z-score in test [1] is 1.37; in test [2] it was 0.956; in [3], 0.513; in test [5], 0.423; in test [6], -0.21; in [7] it was 0.482. The composite z-score was found to be 0.148 in test [8], 0.143 in test [9] and 1.15 in test [10]. Moreover, the z-score in test [4] is 0.742 (inactive).
As to `COC(=O)[C@@]1(Cc2ccccc2)[C@H]2c3cc(C(=O)N4CCCC4)n(Cc4ccc(S(C)(=O)=O)cc4)c3C[C@H]2CN1C(=O)c1ccccc1`, the composite z-score in test [1] came to 0.525; in [2] it was 1.52; in [3] it was 1.03; in test [5] it was 0.387; in [6], 1.18; in test [7] it was 0.679. Moreover, the composite z-score worked out at 0.94 in [8], 0.222 in test [9] and 1.3 in [10]. In [4], the z-score was -1.18 (inactive).
For `CC(C)C(O)C1C=CC2C(=O)N(c3ccccc3)C(=O)C2N1Nc1ccc([N+](=O)[O-])cc1` (stereo not given), the composite z-score in test [1] is 0.0242; in test [2], 0.814; in test [3], 0.761; in test [5] it was 0.635; in test [6], 0.368; in test [7] it was -0.0978. The figures for the composite z-score in test [8], in [9] and in test [10] were 0.29, -0.467 and 0.85, respectively. Also, in test [4], the z-score was 0.735 (inactive).

These data come from PubChem BioAssay.
